Results from PubChem BioAssay AID493169 (National Center for Advancing Translational Sciences (NCATS), 2011).
Records with an inconclusive call do not appear. Calls of active or inactive are those of the source. Calls follow the shape of the dose curve; as a rule, active = well fitted inhibition curve with a large enough effect; inconclusive = small, poorly fitted or top-dose-only effect; inactive = flat fitted curve, though single readings scatter.

Assay: CHOP2 Reporter Counterscreen Assay for Inhibitors of Ubiquitin-specific Protease USP2a;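 also: activated enterokinase alone at 50 pM in a cell-free format rather than USP2a or CHOP2; nearly all actives have a fitted effect of over 55% in size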
Conditions: purified enterokinase, fluorogenic substrate, 485/531 nm; series mostly up to 38.3 µM; activity change, negative = inhibition: at the top concentration
From the text: NIH Molecular Libraries Probe Centers Network [MLPCN] NIH Chemical Genomics Center [NCGC] MLPCN Grant: XO1-MH079852-01 PI Name: Nicholson, Ben. Progenra Inc, Malvern, PA NCGC Assay Overview: Homeostasis of cellular proteins is maintained through a combination of synthesis and degradation. The pathway that accounts for the majority of protein degradation is the ubiquitin-proteasomal pathway. Ubiquitin (Ub) is highly conserved in all cells and the generation of a multi-Ub chain typically targets proteins for degradation by the proteasome. However, ubiquitination is highly reversible and dynamic. Deubiquitination, the reverse process, is catalyzed through the action of enzymes referred to as isopeptidases or deubiquitinating enzymes (DUBs). This group of enzymes is collectively responsible for maintaining adequate pools of free ubiquitin and regulating the ubiquitination status of cellular proteins. The class of DUBs referred to as the ubiquitin-specific proteases (USP) family functions endoproteolytically to cleave Ub chains from a wide range of protein substrates. USP2a deubiquitinates fatty acid synthase (FASN) which has recently been identified as an emerging oncology target. To identify inhibitors of USP2a a cell-free assay was employed. This assay is a counterscreen against the reporter enzyme used to measure USP2a activity in the primary qHTS assay. The reporter enzyme is a protease (enterokinase, EK; EC 3.4.21.9), which is activated when a Ub sequence is cleaved by USP2a. The counterscreen assay is performed in the same buffer and conditions as the primary USP2a coupled assay but uses fully activated EK alone. The assay gives a fluorescent read-out at excitation/emission wavelengths of 485/531. The assay was provided by Progenra, Inc. and has been licensed for sale by LifeSensors, Inc.
NCGC Assay Protocol: The assay buffer, prepared fresh at the day of the assay, contains 20mM Tris-HCl pH 8.0, 2mM CaCl2, 2mM beta-Mercaptoethanol, 0.05% CHAPS. 3uL of 100 pM EK (50 pM final) was dispensed into a medium-binding black solid Kalypsys 1,536 well plate using the Kalypsys dispenser. The assay plate was then pinned with 23nL compounds in DMSO with the Kalypsys pintool in columns 5-48 (0.3% final DMSO concentration). The negative control was buffer/DMSO only in column 3. The assay plate is incubated at RT for 30min. Subsequently, 3uL of reporter substrate (25nM final) were dispensed into the plate using the Kalypsys dispenser. Plates were read after 10 min at RT on a ViewLux (Perkin Elmer) plate reader using the following wavelengths: Ex 485nm /Em 531nm. Data were normalized to the AC100 inhibition (buffer alone). Concentration-response curves were fitted to the normalized data and the concentration-response curves were then classified based on curve quality (r2), response magnitude and degree of measured activity. The time zero reading was used to flag fluorescence artifacts.
% is scaled to controls: 0 for no effect and ±100 for the full control effect; potency is read from the fitted curve at half-maximal effect.

Row | SMILES | activity change, negative = inhibition | Potency
1 | O=c1[nH]c(=O)n(Cc2ccc(F)cc2)c(O)c1C=NCCCn1ccnc1 | 0.404% (inactive) | –
2 | Cc1nn(Cc2ccc(Cl)cc2Cl)c(Cl)c1C(=O)Nc1ccc(OC(F)F)cc1 | -1.08% (inactive) | –
3 | CCCC1=C(C(=O)OCC)C2(C(=O)Nc3ccc(C)cc32)C(C#N)=C(N)O1 (centres undefined) | 7.12% (inactive) | –
4 | Clc1ccc(C(c2ccc(Cl)cc2)n2cc[n+](CC(OCc3ccc(Cl)cc3Cl)c3ccc(Cl)cc3Cl)c2)cc1 (centres undefined) | – | 3.16 µM (active)
5 | O=C(COc1ccc(S(=O)(=O)N2CCOCC2)cc1)N1CCN(Cc2ccc3c(c2)OCO3)CC1 | -1.96% (inactive) | –
6 | O=c1[nH]c(=S)n(Cc2ccco2)c(O)c1C=NCc1cccs1 | – | 8.91 µM (active)
7 | COc1ccc(NC(=O)c2c(C)nn(Cc3ccccc3Cl)c2Cl)cc1Cl | 4.72% (inactive) | –
8 | CC(C)N1C(=O)/C(=C/C=C/c2ccco2)C(=O)N(Cc2ccco2)C1=O | – | 7.94 µM (active)
9 | FC(F)(F)c1ccc2c(c1)N(CCCN1CCN(CCCl)CC1)c1ccccc1S2 | -12.5% (inactive) | –
10 | O=C1NC(=S)N(c2ccccc2)C(=O)/C1=C/c1ccco1 | – | 3.55 µM (active)
11 | O=C1CC(=O)N(Cc2ccccc2)C(=O)N1CCCCCCN1C(=O)CC(=O)N(Cc2ccccc2)C1=O | -11% (inactive) | –
12 | Nc1ccc(S(=O)(=O)N2CCCCC2c2cccnc2)cc1 (centres undefined) | 2.79% (inactive) | –
13 | CC(=Nc1ccc2c(c1)CCC2)c1c(O)n(C)c(=O)n(C)c1=O | -0.941% (inactive) | –
14 | O=C1NC(=O)N(Cc2ccco2)C(=O)/C1=C/C=C/c1ccco1 | – | 8.91 µM (active)
15 | O=C1NC(=O)[C@]2(Cc3ccccc3N3CCN(c4ccccc4)CC32)C(=O)N1Cc1ccccc1 (some centres undefined) | – | 10 µM (active)
16 | NC(N)=N/N=C/c1ccc(N(c2ccccc2)c2ccccc2)cc1 | – | 8.91 µM (active)
17 | OC(c1ccncc1)(c1ccc(F)cc1)c1ccc(F)cc1 | -2.73% (inactive) | –
18 | COc1ccc(S(=O)(=O)Cc2ccc(C(=O)N3CCC4(CC3)OCCO4)o2)cc1 | 5.17% (inactive) | –
19 | O=C(O)c1cccc2c1NC(C(=O)O)C1CC(Sc3ccccc3[N+](=O)[O-])C(Cl)C21 (centres undefined) | – | 10 µM (active)
